Laboratory results: PubChem BioAssay
Several values for one entry are separate records, joined by “and”; a condition that tells them apart may be missing. Equal values may be shown once. Inconclusive results are not listed. Activity calls are given as the source filed them. Unless noted, the rule behind the calls is not given here.

Key:
[1] = growth inhibition of DIPG glioma cells, dose response, cell-based, SU-DIPG-XIII, MIPE5.0, CellTiter-Glo, qHTS (AID 1347064; cut-off not given, nearly all actives have AC50 up to about 23 µM); details: SU-DIPG-XIII viability, CellTiter-Glo ATP luminescence
[2] = inhibitors of Cryptococcus chitosan production, flow cytometry, Cibacron Brilliant Red staining (AID 1347148); details: Cryptococcus neoformans chitosan, stronger effect = lower value; at 10 µM unless noted;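 note: compound exposure lasted three days at 37 degrees C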
[3] = protection against mutant huntingtin cytotoxicity, PC12 cells, LDH release (AID 1610); details: PC12 mutant huntingtin toxicity, final LDH at 4 uM, stronger effect = lower value
[4] = tested on: Neuropilin-2 / VEGF-C interaction (human); assay: inhibitors of NRP2–VEGF-C binding, biochemical, microplate binding format, z-score (AID 743281); details: microplate NRP2/VEGF-C binding assay; stronger effect = lower value
[5] = LFS_MB_1R medulloblastoma cell growth inhibition, synergistic combos for chromothripsis tumors, cisplatin or BGB combos (AID 1671452; in the data active = inhibition above about 80%;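 note: cells exposed for 96 hours before readout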); details: LFS_MB_1R medulloblastoma cells, stronger effect = higher value
[6] = CRL2098 osteosarcoma cell growth inhibition, synergistic combos for chromothripsis tumors, BGB or cisplatin IC20 combos (AID 1671454; in the data active = inhibition above about 80%;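 note: cells exposed for 96 h before readout; 0% = vehicle DMSO and 100% = killing by high DMSO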); details: CRL2098 osteosarcoma cells, drug combinations, stronger effect = higher value
[7] = HD-MB03 medulloblastoma cell growth inhibition, synergistic combos for chromothripsis tumors, BGB or cisplatin IC20 combos (AID 1671455; in the data active = inhibition above about 83%;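 note: 0% = vehicle DMSO and 100% = high DMSO as cytotoxic control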); details: HD-MB03 medulloblastoma cells, stronger effect = higher value
[8] = UWB1.289 ovarian carcinoma cell growth inhibition, synergistic combos for chromothripsis tumors, BGB or cisplatin combos (AID 1671456; in the data active = inhibition above about 80%;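 note: cells exposed to compound for four days; 0% = vehicle DMSO and 100% = killing by high DMSO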); details: UWB1.289 ovarian carcinoma cells, stronger effect = higher value
[9] = LFS_MB_2R medulloblastoma cell growth inhibition, synergistic combos for chromothripsis tumors, cisplatin combos (AID 1671457; in the data active = inhibition above about 80%;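 note: cells exposed to compound for four days before readout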); details: LFS_MB_2R medulloblastoma cells, stronger effect = higher value
[10] = MDA-MB-436 breast carcinoma cell growth inhibition, synergistic combos for chromothripsis tumors, BGB or cisplatin combos (AID 1671458); details: MDA-MB-436 breast carcinoma growth inhibition, drug combinations, stronger effect = higher value;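 note: cells exposed for 96 hours; 0% = vehicle DMSO and 100% = killing by high DMSO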
[11] = UWB1.289_BRCA1 ovarian cancer growth, cell-based, BGB or cisplatin combinations (AID 1671459; in the data active = inhibition above about 80%); details: UWB1.289 BRCA1 ovarian carcinoma, drug combinations, stronger effect = higher value
[12] = human astrocyte viability loss, single and combined drugs, cytotoxicity control for chromothriptic childhood tumor combination screen, cell-based, BGB or cisplatin IC20 combos (AID 1671460; in the data active = inhibition above about 80%;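 note: cells exposed to compounds for 96 hours before viability readout; 0% = vehicle and 100% = killing control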); details: Human astrocytes, drug combinations, stronger effect = higher value
[13] = growth inhibition of BT084 medulloblastoma cells, cell-based, ICGC_MB145, cisplatin and BGB IC40 combos (AID 1671461; in the data active = inhibition above about 80%;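 note: cells exposed to drugs for 96 hours; 0% = vehicle DMSO and 100% = high DMSO full killing control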); details: drug combinations, stronger effect = higher value
[14] = growth inhibition of RCMB18 medulloblastoma cells, cell-based, cisplatin and BGB IC40 combos (AID 1671462; in the data active = inhibition above about 80%;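 note: cells exposed to compound for four days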); details: stronger effect = higher value
[15] = growth inhibition of CRL1545 osteosarcoma cells, cell-based, cisplatin and BGB IC20 combos (AID 1671464; in the data active = inhibition above about 80%;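 note: cells exposed to compound for 96 hours before readout; 0% = vehicle DMSO and 100% = high DMSO killing control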); details: stronger effect = higher value
[16] = modifiers of HSF1 nuclear foci, imaging, Selleck Cancer Library (AID 1347162; in the data active = plate-normalised HSF1 focus index below about 0.46); details: human cells, at 10 µM; SSMD: measured here: HSF1 foci SSMD mean; cell count: measured here: cell number; plate-normalised HSF1 focus index: stronger effect = lower value
[17] = measured here: combination with cisplatin, at 0.5 µM
[18] = measured here: combination with cisplatin, at 5 µM

Structure (SMILES): N[C@@H]1C[C@H]1c1ccccc1
- outcome [1]: inactive

Structure (SMILES): C[C@@H]1O[C@@H](O[C@H]2C[C@@H](O)[C@]3(CO)[C@H]4[C@H](O)C[C@]5(C)[C@@H](C6=CC(=O)OC6)CC[C@]5(O)[C@@H]4CC[C@]3(O)C2)[C@H](O)[C@H](O)[C@H]1O
- fold fluorescence [2]: 4.64 [at 85.5 µM] (inactive)

Structure (SMILES): CC[n+]1c(-c2ccccc2)c2cc(N)ccc2c2ccc(N)cc21
- normalised LDH release [3]: 0.673

Structure (SMILES): CCC(COC(=O)c1cc(OC)c(OC)c(OC)c1)(c1ccccc1)N(C)C (centres undefined)
- z-score [4]: -1.07 (inactive)

Structure (SMILES): NN=C(N)N
- outcome [1]: inactive

Structure (SMILES): CC(C)c1cccc(C(C)C)c1O
- outcome [1]: inactive

Structure (SMILES): CN1C(=O)CN=C(c2ccccc2)c2cc([N+](=O)[O-])ccc21
- z-score [4]: -0.553 (inactive)

Structure (SMILES): O=P1(NCCCl)OCCCN1CCCl (centres undefined)
- outcome [1]: inactive
- inhibition ([5]; at 0.5 µM): -28.1% (inactive) and -35.8% (inactive)
- inhibition ([5]; measured here: combination with BGB IC40, at 0.05 µM): 3.69% and -53.3%
- inhibition [5, 17]: -0.682% and -78.4%
- inhibition [5, 18]: -35.6% and -67.8%
- inhibition ([6]; at 0.5 µM): -54.7% (inactive) and -66.2% (inactive)
- inhibition ([6]; measured here: combination with BGB at IC20, at 0.5 µM): -36.5% and -70.3%
- inhibition ([6]; measured here: combination with cisplatin at IC20, at 0.5 µM): -76.6% and -81.7%
- inhibition ([7]; at 0.5 µM): -1.59% (inactive) and -13.1% (inactive)
- inhibition ([7]; measured here: combo with BGB at IC20, at 0.5 µM): -0.444% and -33.2%
- inhibition ([7]; measured here: combo with cisplatin at IC20, at 0.5 µM): -1.58% and -14.4%
- inhibition ([8]; at 0.5 µM): -7.68% (inactive) and -24.2% (inactive)
- inhibition ([8]; measured here: inhibition with BGB combination, at 0.05 µM): -37.9% and -17.6%
- inhibition ([8]; measured here: inhibition with cisplatin combination, at 0.05 µM): -13.2% and -26.4%
- inhibition ([9]; at 0.5 µM): -24.9% (inactive) and -21% (inactive)
- inhibition [9, 17]: -18.4% and -33%
- inhibition [9, 18]: -20.4% and -22.6%
- inhibition ([10]; at 0.5 µM): -32.5% (inactive) and -17.3% (inactive)
- inhibition ([10]; measured here: BGB combination, at 0.5 µM): -44.8% and -19%
- inhibition ([10]; measured here: BGB combination, at 5 µM): -38% and -30.9%
- inhibition ([10]; measured here: cisplatin combination, at 0.5 µM): -35.4% and -19.9%
- inhibition ([10]; measured here: cisplatin combination, at 5 µM): -21.1% and -24.7%
- inhibition ([11]; BGB combination, concentration series, at 5 µM): -15.7% and -7.29%
- inhibition ([11]; at 0.5 µM): -18.2% (inactive) and -23.7% (inactive)
- inhibition ([11]; cisplatin combination, concentration series, at 5 µM): -10.3% and -29.5%
- inhibition ([12]; at 0.5 µM): -8.49% (inactive) and 1.06% (inactive)
- inhibition ([12]; measured here: combo with BGB IC20, at 0.5 µM): -4.33% and 4.18%
- inhibition ([12]; measured here: combo with cisplatin IC20, at 0.5 µM): -7.61% and -5.83%
- inhibition ([13]; at 0.5 µM): -13.2% (inactive) and -8.24% (inactive)
- inhibition ([13]; cisplatin combination, at 0.5 µM): -6.37% and -25.6%
- inhibition ([13]; cisplatin combination, at 5 µM): -50% and -9.28%
- inhibition ([13]; measured here: BGB IC40 combination 0.05 uM, at 0.05 µM): 1.93% and -27.2%
- inhibition ([13]; single agent, at 5 µM): -32% and -16.6%
- inhibition ([14]; at 0.5 µM): -14.3% (inactive) and -7.44% (inactive)
- inhibition ([14]; cisplatin combo, at 5 µM): -2.4% and -9.06%
- inhibition ([14]; measured here: BGB IC40 combination, at 0.05 µM): -18.8% and -23%
- inhibition [14, 17]: -12.5% and 2.1%
- inhibition ([14]; single agent, at 5 µM): -33% and -28.9%
- inhibition ([15]; at 0.5 µM): -45.1% (inactive) and -50.6% (inactive)
- inhibition ([15]; measured here: with BGB IC20 combination, at 0.5 µM): -3.77% and -48%
- inhibition ([15]; measured here: with cisplatin IC20 combination, at 0.5 µM): -65.8% and -54.4%
- inhibition ([15]; single agent, at 0.05 µM): -16.2% and -50%
- inhibition ([15]; single agent, at 5 µM): 2.18% and -61%

Structure (SMILES): CNCC(O)c1ccc(O)cc1 (centres undefined)
- z-score [4]: -0.502 (inactive)
- outcome [1]: inactive

Structure (SMILES): NC1=NC(=O)C(c2ccccc2)O1 (centres undefined)
- z-score [4]: -1.08 (inactive)

Structure (SMILES): CN[C@@H]1C[C@@H](c2ccc(Cl)c(Cl)c2)c2ccccc21
- z-score [4]: 0.266 (inactive)

Structure (SMILES): C=C1C[C@@H]2[C@H](CC[C@]3(C)C(=O)CC[C@@H]23)[C@@]2(C)C=CC(=O)C=C12
- outcome [1]: inactive
- SSMD [16]: 1.72
- cell count [16]: 6870
- plate-normalised HSF1 focus index [16]: 1.09 (inactive)

Structure (SMILES): CC1(C)C(C=C(Cl)Cl)C1C(=O)OC(C#N)c1cccc(Oc2ccccc2)c1 (centres undefined)
- fold fluorescence [2]: 4.81 [at 120.1 µM] (inactive)

Structure (SMILES): Nc1ccncc1
- fold fluorescence [2]: 3.69 [at 531.3 µM] (inactive)

Structure (SMILES): NC(=O)OCCCc1ccccc1
- z-score [4]: -0.636 (inactive)

Structure (SMILES): Oc1cccc2cccnc12
- normalised LDH release [3]: 1

Structure (SMILES): N#Cc1nn(-c2c(Cl)cc(C(F)(F)F)cc2Cl)c(N)c1S(=O)C(F)(F)F (centres undefined)
- fold fluorescence [2]: 4.35 [at 114.4 µM] (inactive)

Structure (SMILES): C[N+]1(CCC(C(N)=O)(c2ccccc2)c2ccccc2)CCCCC1
- z-score [4]: -0.188 (inactive)

Structure (SMILES): CN1C(=O)COc2c(C(=O)NC3CN4CCC3CC4)cc(Cl)cc21 (centres undefined)
- z-score [4]: 0.29 (inactive)
- outcome [1]: inactive

Structure (SMILES): O=C(O)C(Cl)Cl
- z-score [4]: 0.208 (inactive)

Structure (SMILES): CCN(CC)CCOC(=O)C(O)(c1ccccc1)c1ccccc1
- z-score [4]: 0.28 (inactive)

Structure (SMILES): COc1cc(N)c(Cl)cc1C(=O)NC1CN2CCC1CC2 (centres undefined)
- z-score [4]: -0.38 (inactive)

Structure (SMILES): c1ccc2c(c1)Nc1ccccc1S2
- z-score [4]: 0.0903 (inactive)

Structure (SMILES): COc1cccc([C@@]2(O)CCCC[C@@H]2CN(C)C)c1
- z-score [4]: 0.404 (inactive)

Structure (SMILES): C#CCN(C)[C@H](C)Cc1ccccc1
- z-score [4]: -0.865 (inactive)
- outcome [1]: inactive

Structure (SMILES): C#C[C@]1(O)C=C[C@H]2[C@@H]3CCC4=CC(=O)CC[C@@H]4[C@H]3CC[C@@]21CC
- outcome [1]: inactive
